Results reported in PubChem BioAssay.
Active and inactive are the calls of the source. How the calls were made is not given here.

System: Botulinum neurotoxin type F light chain protease (Clostridium botulinum)
Assay: Botulinum neurotoxin type F light chain protease inhibition, multiplex microsphere flow cytometry, validation set (AID 588459)
Settings: multiplex microsphere protease substrate cleavage assay, at 10 µM, active compounds read high

**Q.** Which inhibition does the source give for `COc1cc(OC)c2c(C)c(Cl)c(=O)oc2c1` here?
**A.** 1.9% (inactive)

**Q.** For `Cc1ccc(CN2CCN(CCCc3ccccc3)CC2CCO)cc1` (stereo not drawn), which inhibition is on record?
**A.** 0.2% (inactive)

**Q.** Which inhibition does the source give for `Cc1ccc(O)c(CCc2ccccc2)n1` here?
**A.** 1.3% (inactive)

**Q.** How did the inhibition turn out when `CN1/C(=C\C=Nc2ccccc2)C(C)(C)c2ccccc21` was run?
**A.** -1.1% (inactive)

**Q.** How did the inhibition turn out when `CC(=Nc1ccccc1)C1=C(O)CCCC1=O` was run?
**A.** -3.4% (inactive)

**Q.** With `CC(C)Oc1ccc(C(CC(=O)O)c2ccc(F)cc2)cc1` (stereo not drawn) as the compound, how does the inhibition read?
**A.** 5.2% (inactive)

**Q.** `CNCCc1ccccn1` was tested. Which inhibition did it give?
**A.** 1.1% (inactive)

**Q.** Which inhibition does the source give for `CC1=CC2(O)OCCN(CCO)C2=CC1=O` (stereo not drawn) here?
**A.** -1.5% (inactive)

**Q.** Which inhibition does the source give for `COc1ccc(N2C(=O)[C@@H]3Cc4ccccc4CN3C2=O)cc1` here?
**A.** 1.7% (inactive)

**Q.** `CC(C)Oc1ccc2c(=O)c(-c3ccccc3)coc2c1` was tested. Which inhibition did it give?
**A.** 4.4% (inactive)

**Q.** With `COc1ccc(N2CCN(C(=S)NCc3ccccc3)CC2)cc1` as the compound, how does the inhibition read?
**A.** 2.4% (inactive)

**Q.** `Cc1c(OCC(F)(F)F)ccnc1CS(=O)c1nc2ccccc2[nH]1` (stereo not drawn) was tested. Which inhibition did it give?
**A.** -1% (inactive)

**Q.** `CC(C)COCC(CN(Cc1ccccc1)c1ccccc1)N1CCCC1` (stereo not drawn) was tested. Which inhibition did it give?
**A.** 1.2% (inactive)

**Q.** Which inhibition does the source give for `CN1CCCC(OC(=O)c2ccc3c(c2)OCCO3)C1` (stereo not drawn) here?
**A.** 1% (inactive)

**Q.** Which inhibition does the source give for `COC(=O)c1ccc(NC(=O)C23CCC(C)(C(=O)O2)C3(C)C)cc1` (stereo not drawn) here?
**A.** 0.4% (inactive)

**Q.** How did the inhibition turn out when `CC1(C#CC[N+]2(C)CCCCC2)CCC2C(O1)c1ccccc1OC2(C)C` (stereo not drawn) was run?
**A.** 2.6% (inactive)

**Q.** `CC(=O)C1=C(O)C(=O)N(CC(=O)O)C1c1ccccc1Cl` (stereo not drawn) was tested. Which inhibition did it give?
**A.** -1.5% (inactive)

**Q.** How did the inhibition turn out when `CCOC(=O)c1c(C)oc2cc(Br)c(OC(C)C(=O)OCC)cc12` (stereo not drawn) was run?
**A.** -0.6% (inactive)

**Q.** `CC(=O)N1CCN(c2ccc(OC[C@H]3CO[C@](Cn4ccnc4)(c4ccc(Cl)cc4Cl)O3)cc2)CC1` was tested. Which inhibition did it give?
**A.** -2.2% (inactive)

**Q.** Which inhibition does the source give for `CC[N+](C)(C)Cc1ccccc1Br` here?
**A.** 2.1% (inactive)

**Q.** For `N/C(=N\OS(=O)(=O)c1ccc2ccccc2c1)c1cccnc1`, which inhibition is on record?
**A.** -1.4% (inactive)

**Q.** Which inhibition does the source give for `CC(C)CC(=O)N(Cc1ccc(F)cc1)C1CCS(=O)(=O)C1` (stereo not drawn) here?
**A.** 8.9% (inactive)

**Q.** With `CC1CCc2cc(F)cc3c(=O)c(C(=O)O)cn1c23` (stereo not drawn) as the compound, how does the inhibition read?
**A.** 3.2% (inactive)

**Q.** With `O=C(O)CC(O)C(=O)O` (stereo not drawn) as the compound, how does the inhibition read?
**A.** -3.1% (inactive)

**Q.** With `Cc1c(NC(=O)c2cccs2)cccc1[N+](=O)[O-]` as the compound, how does the inhibition read?
**A.** 4.2% (inactive)

**Q.** Which inhibition does the source give for `CCNC(=O)C(Cc1ccccc1)NC(=O)OCc1ccccc1` (stereo not drawn) here?
**A.** 0.3% (inactive)

**Q.** How did the inhibition turn out when `N#Cc1c2c(c(-c3ccccc3)[nH]c1=O)CCCC2` was run?
**A.** -7.4% (inactive)

**Q.** `NC[C@H]1O[C@H](O[C@H]2[C@H](O)[C@@H](O[C@H]3O[C@H](CO)[C@@H](O)[C@H](N)[C@H]3O)[C@H](N)C[C@@H]2N)[C@H](N)C[C@@H]1O` was tested. Which inhibition did it give?
**A.** 3.4% (inactive)

**Q.** Which inhibition does the source give for `Cc1oncc1C(=O)Nc1ccc(C(F)(F)F)cc1` here?
**A.** 0.9% (inactive)

**Q.** Which inhibition does the source give for `Nc1ccc2[nH]ncc2c1` here?
**A.** -1.8% (inactive)

**Q.** How did the inhibition turn out when `O=C(O)CCCc1ccccc1` was run?
**A.** -3.3% (inactive)

**Q.** With `Oc1[nH]c2ccccc2c1N=Nc1ccccc1` as the compound, how does the inhibition read?
**A.** -2.7% (inactive)

**Q.** How did the inhibition turn out when `N/C(=N\OC(=O)CCCOc1ccc(Cl)cc1Cl)c1ccccn1` was run?
**A.** 4% (inactive)

**Q.** How did the inhibition turn out when `CC1(C)C(C=C(Cl)Cl)C1C(=O)N1CCN(Cc2ccccc2)CC1` (stereo not drawn) was run?
**A.** -0.6% (inactive)

**Q.** Which inhibition does the source give for `COc1ccc(C2C(C(=O)c3ccco3)=C(O)C(=O)N2CC2CCCO2)cc1` (stereo not drawn) here?
**A.** 1.3% (inactive)

**Q.** How did the inhibition turn out when `O=C(Nc1cccc(Cl)c1)N1CCN2C(=O)c3ccccc3C12c1ccccc1` (stereo not drawn) was run?
**A.** -3.9% (inactive)

**Q.** Which inhibition does the source give for `COc1cc(C(=O)Nc2ccc(N(C)C)cc2)c([N+](=O)[O-])cc1OC` here?
**A.** -2.4% (inactive)

**Q.** With `Nc1ncnc2c1ncn2C1OC(CO)C(O)C1O` (stereo not drawn) as the compound, how does the inhibition read?
**A.** 14.6% (inactive)

**Q.** With `CCOCC(=O)Nc1ccccc1C(=O)N1CCOCC1` as the compound, how does the inhibition read?
**A.** 32.5% (active)

Target: Botulinum neurotoxin type A (Clostridium botulinum) (UniProt P0DPI0)
Assay: BoNT/A light chain protease inhibitors, biochemical, multiplex microsphere flow cytometry, validation set (AID 588460)
Settings: at 10 µM, active compounds read high

Botulinum neurotoxin type A (Clostridium botulinum), sequence (P0DPI0 whole entry, looked up): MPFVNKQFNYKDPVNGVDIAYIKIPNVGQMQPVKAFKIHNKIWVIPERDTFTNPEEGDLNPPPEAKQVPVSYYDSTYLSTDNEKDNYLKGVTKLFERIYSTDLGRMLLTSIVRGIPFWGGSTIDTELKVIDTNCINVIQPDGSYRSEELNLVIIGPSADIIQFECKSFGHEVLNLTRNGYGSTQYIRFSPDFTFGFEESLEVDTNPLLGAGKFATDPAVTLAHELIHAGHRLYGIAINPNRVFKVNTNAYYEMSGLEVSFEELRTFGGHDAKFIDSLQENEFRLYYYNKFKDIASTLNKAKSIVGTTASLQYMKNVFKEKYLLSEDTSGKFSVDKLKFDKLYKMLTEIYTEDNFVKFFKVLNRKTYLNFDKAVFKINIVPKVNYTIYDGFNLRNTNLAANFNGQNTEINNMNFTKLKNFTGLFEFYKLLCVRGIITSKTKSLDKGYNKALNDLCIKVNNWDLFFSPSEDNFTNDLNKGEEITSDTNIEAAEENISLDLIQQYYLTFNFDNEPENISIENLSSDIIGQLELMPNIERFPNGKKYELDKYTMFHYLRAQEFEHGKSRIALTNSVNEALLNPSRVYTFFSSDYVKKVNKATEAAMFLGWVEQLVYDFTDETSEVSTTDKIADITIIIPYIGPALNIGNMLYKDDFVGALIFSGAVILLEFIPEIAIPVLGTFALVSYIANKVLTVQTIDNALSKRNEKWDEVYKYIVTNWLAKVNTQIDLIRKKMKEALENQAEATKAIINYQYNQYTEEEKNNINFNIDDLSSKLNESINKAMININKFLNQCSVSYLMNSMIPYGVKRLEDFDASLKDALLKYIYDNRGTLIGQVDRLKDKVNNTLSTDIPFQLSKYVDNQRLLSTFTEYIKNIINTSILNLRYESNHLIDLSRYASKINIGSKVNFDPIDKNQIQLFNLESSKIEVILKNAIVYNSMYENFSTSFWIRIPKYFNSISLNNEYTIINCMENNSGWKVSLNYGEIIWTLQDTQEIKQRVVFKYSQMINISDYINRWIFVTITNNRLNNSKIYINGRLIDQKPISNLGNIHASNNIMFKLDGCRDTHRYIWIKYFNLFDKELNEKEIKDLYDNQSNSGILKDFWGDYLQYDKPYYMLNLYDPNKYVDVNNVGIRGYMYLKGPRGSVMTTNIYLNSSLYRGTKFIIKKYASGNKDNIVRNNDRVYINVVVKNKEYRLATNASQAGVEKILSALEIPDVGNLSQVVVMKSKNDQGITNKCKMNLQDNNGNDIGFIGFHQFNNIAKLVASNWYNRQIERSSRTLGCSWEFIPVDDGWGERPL

**Q.** How did the inhibition turn out when `COc1cc(OC)c2c(C)c(Cl)c(=O)oc2c1` was run?
**A.** -0.8% (inactive)

**Q.** With `Cc1ccc(CN2CCN(CCCc3ccccc3)CC2CCO)cc1` (stereo not drawn) as the compound, how does the inhibition read?
**A.** -0.2% (inactive)

**Q.** `Cc1ccc(O)c(CCc2ccccc2)n1` was tested. Which inhibition did it give?
**A.** 0.5% (inactive)

**Q.** How did the inhibition turn out when `CN1/C(=C\C=Nc2ccccc2)C(C)(C)c2ccccc21` was run?
**A.** 0.8% (inactive)

**Q.** With `CC(=Nc1ccccc1)C1=C(O)CCCC1=O` as the compound, how does the inhibition read?
**A.** -0.9% (inactive)

**Q.** For `CC(C)Oc1ccc(C(CC(=O)O)c2ccc(F)cc2)cc1` (stereo not drawn), which inhibition is on record?
**A.** 2% (inactive)

**Q.** `CNCCc1ccccn1` was tested. Which inhibition did it give?
**A.** 1.1% (inactive)

**Q.** `CC1=CC2(O)OCCN(CCO)C2=CC1=O` (stereo not drawn) was tested. Which inhibition did it give?
**A.** -1% (inactive)

**Q.** Which inhibition does the source give for `COc1ccc(N2C(=O)[C@@H]3Cc4ccccc4CN3C2=O)cc1` here?
**A.** 0.4% (inactive)

**Q.** For `CC(C)Oc1ccc2c(=O)c(-c3ccccc3)coc2c1`, which inhibition is on record?
**A.** 1.4% (inactive)

**Q.** With `COc1ccc(N2CCN(C(=S)NCc3ccccc3)CC2)cc1` as the compound, how does the inhibition read?
**A.** -0.6% (inactive)

**Q.** Which inhibition does the source give for `Cc1c(OCC(F)(F)F)ccnc1CS(=O)c1nc2ccccc2[nH]1` (stereo not drawn) here?
**A.** -0.5% (inactive)

**Q.** `CC(C)COCC(CN(Cc1ccccc1)c1ccccc1)N1CCCC1` (stereo not drawn) was tested. Which inhibition did it give?
**A.** -1.8% (inactive)

**Q.** With `CN1CCCC(OC(=O)c2ccc3c(c2)OCCO3)C1` (stereo not drawn) as the compound, how does the inhibition read?
**A.** 0.8% (inactive)

**Q.** Which inhibition does the source give for `COC(=O)c1ccc(NC(=O)C23CCC(C)(C(=O)O2)C3(C)C)cc1` (stereo not drawn) here?
**A.** -1.5% (inactive)

**Q.** `CC1(C#CC[N+]2(C)CCCCC2)CCC2C(O1)c1ccccc1OC2(C)C` (stereo not drawn) was tested. Which inhibition did it give?
**A.** -0.8% (inactive)

**Q.** `CC(=O)C1=C(O)C(=O)N(CC(=O)O)C1c1ccccc1Cl` (stereo not drawn) was tested. Which inhibition did it give?
**A.** -0.5% (inactive)

**Q.** `CCOC(=O)c1c(C)oc2cc(Br)c(OC(C)C(=O)OCC)cc12` (stereo not drawn) was tested. Which inhibition did it give?
**A.** 0.5% (inactive)

**Q.** With `CC(=O)N1CCN(c2ccc(OC[C@H]3CO[C@](Cn4ccnc4)(c4ccc(Cl)cc4Cl)O3)cc2)CC1` as the compound, how does the inhibition read?
**A.** -1.1% (inactive)

**Q.** For `CC[N+](C)(C)Cc1ccccc1Br`, which inhibition is on record?
**A.** -0.1% (inactive)

**Q.** How did the inhibition turn out when `N/C(=N\OS(=O)(=O)c1ccc2ccccc2c1)c1cccnc1` was run?
**A.** -0.9% (inactive)

**Q.** How did the inhibition turn out when `CC(C)CC(=O)N(Cc1ccc(F)cc1)C1CCS(=O)(=O)C1` (stereo not drawn) was run?
**A.** 3.7% (inactive)

**Q.** For `CC1CCc2cc(F)cc3c(=O)c(C(=O)O)cn1c23` (stereo not drawn), which inhibition is on record?
**A.** 1.8% (inactive)

**Q.** With `O=C(O)CC(O)C(=O)O` (stereo not drawn) as the compound, how does the inhibition read?
**A.** -0.9% (inactive)

**Q.** Which inhibition does the source give for `Cc1c(NC(=O)c2cccs2)cccc1[N+](=O)[O-]` here?
**A.** 1.3% (inactive)

**Q.** For `CCNC(=O)C(Cc1ccccc1)NC(=O)OCc1ccccc1` (stereo not drawn), which inhibition is on record?
**A.** -1.4% (inactive)

**Q.** With `N#Cc1c2c(c(-c3ccccc3)[nH]c1=O)CCCC2` as the compound, how does the inhibition read?
**A.** -0.9% (inactive)

**Q.** With `NC[C@H]1O[C@H](O[C@H]2[C@H](O)[C@@H](O[C@H]3O[C@H](CO)[C@@H](O)[C@H](N)[C@H]3O)[C@H](N)C[C@@H]2N)[C@H](N)C[C@@H]1O` as the compound, how does the inhibition read?
**A.** -1.1% (inactive)

**Q.** How did the inhibition turn out when `Cc1oncc1C(=O)Nc1ccc(C(F)(F)F)cc1` was run?
**A.** 0.7% (inactive)

**Q.** With `Nc1ccc2[nH]ncc2c1` as the compound, how does the inhibition read?
**A.** -1.3% (inactive)

**Q.** With `O=C(O)CCCc1ccccc1` as the compound, how does the inhibition read?
**A.** -2.3% (inactive)

**Q.** How did the inhibition turn out when `Oc1[nH]c2ccccc2c1N=Nc1ccccc1` was run?
**A.** -0.4% (inactive)

**Q.** For `N/C(=N\OC(=O)CCCOc1ccc(Cl)cc1Cl)c1ccccn1`, which inhibition is on record?
**A.** -0.3% (inactive)

**Q.** For `CC1(C)C(C=C(Cl)Cl)C1C(=O)N1CCN(Cc2ccccc2)CC1` (stereo not drawn), which inhibition is on record?
**A.** 0.8% (inactive)

**Q.** `COc1ccc(C2C(C(=O)c3ccco3)=C(O)C(=O)N2CC2CCCO2)cc1` (stereo not drawn) was tested. Which inhibition did it give?
**A.** 0.2% (inactive)

**Q.** `O=C(Nc1cccc(Cl)c1)N1CCN2C(=O)c3ccccc3C12c1ccccc1` (stereo not drawn) was tested. Which inhibition did it give?
**A.** -0.1% (inactive)

**Q.** For `COc1cc(C(=O)Nc2ccc(N(C)C)cc2)c([N+](=O)[O-])cc1OC`, which inhibition is on record?
**A.** -0.2% (inactive)

**Q.** Which inhibition does the source give for `Nc1ncnc2c1ncn2C1OC(CO)C(O)C1O` (stereo not drawn) here?
**A.** -0.2% (inactive)

**Q.** How did the inhibition turn out when `CCOCC(=O)Nc1ccccc1C(=O)N1CCOCC1` was run?
**A.** 14.3% (inactive)
